Hits are enriched below; roughly 7.3% of the tested compounds scored in any of these assays.
HCMV antiviral: human cytomegalovirus inhibition; activity change, negative = inhibition, % at 57.5 µM; actives 4.5% (n = 410,000); AID 1259415; HFF cells, HCMV-luciferase reporter, 72 h; active compounds read low; in the data active = activity change below about -60%; inconclusive = no clear call, values can overlap the other calls; inactive = above about -39%
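Steps: HFFs plated, 16 h 37C; compounds added; HCMV-luciferase added to MOI 1 PFU/cell; 72 h 37C; OneGlo reagent, 5 min room temperature; luminescence read, normalized to controls.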
FMDV antiviral: blocks foot and mouth disease virus; actives 1.2% (n = 410,000); Potency, µM (top dose mostly 57.9 µM), for the others: top-dose activity change, negative = inhibition, actives largely listed as inhibitors; FMDV antiviral cell-based qHTS; calls by dose curve; tested in HEK293T cells; note: read-out not given here; potency is the fitted concentration of half-maximal effect; nearly all actives have a fitted effect of over 45% in size
HCV inhibitor: HCV inhibition; AID 651820; Potency, µM (top dose mostly 41.8 µM), for inactives: top-dose activity change, negative = inhibition, hits mostly inhibitors; actives 3.4% (n = 340,000); Huh7.5.1 HCVcc-Cre infection, luciferase reporter, 44 h; active = well fitted inhibition curve with a large enough effect; inconclusive = small, poorly fitted or top-dose-only effect, or another doubt; inactive = no such curve, though single readings can be large or run the other way; note: potency is the fitted concentration of half-maximal effect
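Whole-lifecycle infectious HCVcc-Cre system; cells 1,000/well, compound then virus (~0.5 moi) added 4 h after plating, 44 h culture. Luciferase read 15 sec following 15 min substrate incubation, room temp.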
VACV Venus inh: vaccinia inhibition (Venus reporter); Vaccinia virus Venus reporter expression, fluorescence; Potency, µM (top dose mostly 36.5 µM), for the others: at the highest dose activity change, negative = inhibition, most hits filed as inhibitors; actives 0.46% (n = 330,000); AID 720580; calls by dose curve; tested in A549 cells; note: potency is the fitted concentration of half-maximal effect; nearly all actives have a fitted effect of over 30% in size
VACV mCherry inh: vaccinia inhibition (mCherry reporter) | Vaccinia virus mCherry reporter infection, fluorescence | Potency, µM (doses to about 36.5 µM), for inactives: at the top dose activity change, negative = inhibition, most hits filed as inhibitors | actives 0.63% (n = 310,000) | AID 720579; calls by dose curve; tested in A549 cells; note: potency is the fitted concentration of half-maximal effect; nearly all actives have a fitted effect of over 35% in size
* hit, by the source's call; i = inactive; u = inconclusive; x = no result shown; ! = not active in a repeat; [ ] = remark or other dose. % is set by controls: 0 for no effect and ±100 for the full control effect.

SMILES	HCMV antiviral	FMDV antiviral	HCV inhibitor	VACV Venus inh	VACV mCherry inh
O=c1c2ccccc2oc2cc(C#CC3(O)CCCCC3)ccc12	-80*	11µM*	u	-25%	-15%
COc1ccc(C(=O)C(CN2CCOCC2)c2ccccc2)cc1 (centres undefined)	-99*	11µM*	u	10µM*	10µM*
CCC(=O)N1CCc2cc(Br)cc(S(=O)(=O)CCC(=O)NCC3CCCO3)c21 (centres undefined)	-109*	-17%	-1%	-2%	-15%
COC(=O)C1=C(C(=O)OC)[C@]2([C@@H]3CCCCN[C@@H](Cc4ccccc4)C(=O)N3Cc3ccccc3)C=C[C@H]1O2	-12	-28%	7.9µM*	-20%	i
COc1ccc(S(=O)(=O)N2CCOCC2)cc1NC(=O)CSc1nnc2n1CCCCC2	1	-1%	13%	-16%	-14%
CC[C@]1(C(=O)OC)[C@H]2C(=O)N(C)C(=O)[C@H]2[C@H]2CN=C(SCc3ccc(C)cc3)N21	-9	-15%	-1%	5%	-13%
COc1cc(CNCCc2ccc(S(N)(=O)=O)cc2)ccc1OCc1ccc(Cl)cc1	-93*	u	4.5µM*	x	x
CCOc1ccc(NC(=O)CN(c2ccc(Cl)cc2C)S(=O)(=O)c2ccccc2)cc1	-69*	-1%	x	u	u
CCOP(=O)(OCC)c1c2c(cc3ccc(Cl)cc13)CCC2	-10	x	x	x	x
O=C(/C=C/c1cccc([N+](=O)[O-])c1)c1ccc([N+](=O)[O-])o1	-10	u	11%[8.37 µM]	13µM*	u
Cc1ccc(S(=O)(=O)N(C(=O)c2ccncc2)c2ccc(OC(=O)c3ccncc3)cc2)cc1	-68*	-20%	4%	-19%	i
CC(=O)c1c(C)nc2sc3c(=N)n(N)cnc3c2c1-c1ccc(Cl)cc1	u	-10%	u	4.5µM*	3.5µM*
NC(N)=NC(N)=Nc1cccc2ccccc12	-9	-16%	-13%	-8%[7.34 µM]	i[7.34 µM]
COC(=O)c1ccc(N=C2S/C(=C\c3cc(C)n(-c4cccnc4)c3C)C(=O)N2C)cc1	0	u	3.5µM*	-18%	x
CCC(=O)Nc1cccc(-n2nnnc2SCC(=O)NCc2ccco2)c1	-19	17%	-26%	-14%	-20%[1.46 µM]
COc1ccc(NC(=O)CSc2nc3ccc(Nc4nc(N5CCOCC5)nc(N5CCOCC5)n4)cc3s2)cc1	u	-28%	10µM*	x	x
Nc1[nH]n2c(=O)c3c(nc2c1N=Nc1ccc(Cl)cc1)CCCC3	-95*	-28%	14%	-18%	x
O=C(OCC(=O)N1CCN(c2ccccc2)CC1)c1ccc(O)cc1O	-2	8%	14%	-5%	-12%
COc1cc(C(=O)/C=C/c2cccnc2)ccc1O	12	u	7%	8.9µM*	3.5µM*
Cc1nn(C)cc1CNc1nc(C)c(-c2ccn(CC3COc4ccccc4O3)n2)s1 (centres undefined)	x	u	x	-10%	-9%
Cc1oc2cc3oc(=O)c(CCC(=O)NCCCn4ccnc4)c(C)c3cc2c1C	-17	7%	u	-26%	u
O=C(c1ccccc1)N1CCOC12CCN(c1ncc(C(F)(F)F)cc1Cl)CC2	-61*	16µM*	8%	-23%	x
CCOC(=O)c1c(NC(=O)CSc2nc3cc(Cl)ccc3s2)sc(C(C)=O)c1C	-61*	x	-10%	x	x
COC(=O)CN1C(=O)C(O)(CC(=O)c2ccc(Cl)cc2)c2ccccc21 (centres undefined)	25	-9%	6%	7%	8%
Cc1ccc(N2CCN(S(=O)(=O)c3nnc(NC(=O)c4cccc(F)c4)s3)CC2)cc1	9	-30%	x	u	u
SMILES	HCMV antiviral	FMDV antiviral	HCV inhibitor	VACV Venus inh	VACV mCherry inh
CC1(c2ccc3ccccc3c2)NC(=O)N(CC(=O)N2CCC(C(N)=O)CC2)C1=O (centres undefined)	-1	-18%	28%	0%	i
O=C(NCc1cccnc1)c1nn(-c2ccc(F)cc2)nc1CO	21	-3%	x	-9%	-3%
CC(=O)n1cc(N(C(=O)CCl)c2ccc(C)cc2)c2ccccc21	-97*	14µM*	1.6µM*	-19%	-10%
COc1ccc(-c2noc(C3CCCN(C(=O)c4cccc(F)c4)C3)n2)cc1 (centres undefined)	-22	0%	u	-17%	i
c1ccc(-c2noc(-c3ccc4c(c3)OCO4)n2)cc1	0	14µM*	1%	-10%	-6%
CCOC(=O)c1ccc(N2C(=O)c3[nH]nc(-c4ccccc4)c3C2c2ccc(CC)cc2)cc1 (centres undefined)	-105*	u	x	u	u
Cc1[nH]c2ccccc2c1/C=N/Nc1nc2ccccc2[nH]1	-98*	0%	u	-19%[7.34 µM]	u
Cc1nn(CC(=O)NCc2cccs2)c(=O)c2nn(-c3ccccc3)c(C)c12	-71*	-4%	-17%	-5%	u
CC(C)(NS(=O)(=O)OCC(Cl)(Cl)Cl)c1ccccc1	u	11%	6%	u	u
CC(C)c1ccc(NC(=O)CSc2nc3ccccc3nc2Cc2ccccc2)cc1	-12	16%	x	-16%	-4%
CC1=C(C(=O)N2CCCCCC2)CC(CC(=O)NC(c2ccccc2)c2ccccc2)C(=O)N1CCC1=CCCCC1 (centres undefined)	29	-8%	x	-20%	-11%
COCCn1c(C)cc(C(=O)COC(=O)c2ccccc2Br)c1C	-82*	35µM*	-18%	-9%	-10%
Cc1onc(-c2c(Cl)cccc2Cl)c1C(=O)N[C@@H]1C(=O)N2[C@@H]1SC(C)(C)[C@@H]2C(=O)O	42	-11%	0.5µM*!	-14%	-5%
CCN(CC)c1ccc(-n2nc3cc(C)c(NC(=O)c4ccccc4F)cc3n2)cc1	13	-19%	x	5%	u
COc1ccc2cc(C(=O)Nc3ccccc3)sc(=O)c2c1OC	-32	23%	u	-15%	0%
CCN1CCC(N(Cc2ccc3c(c2)OCO3)C(=O)Nc2cc(F)ccc2F)CC1	-19	5%	x	-3%	-7%
O=C1c2[nH]nc(-c3ccccc3O)c2C(c2ccc(F)cc2)N1Cc1ccco1 (centres undefined)	-35	u	-1%	x	x
COc1ccc(CNCCC(c2ccc(OC(C)C)cc2)c2ccccc2OC)cc1 (centres undefined)	-99*	-30%	u	x	x
CCCCc1c(-c2cccc(Br)c2)ncn1CCc1ccccc1OC	-101*	u	x	-17%	-16%
O=C(NCCc1ccccc1Cl)c1ccc2c(c1)nc1n2CCCCC1	-81*	25µM*	x	-17%	-17%
O=S(=O)(c1ccccc1)N1CCN(C(=S)Nc2ccc(F)cc2)CC1	-26	36%	9%	-14%	-23%
COc1ccc(S(=O)(=O)N2CCCCCC2)cc1C(=O)N1CCN(c2ccccc2O)CC1	9	-13%	-10%	-21%	-24%
CCN(c1ccccc1)S(=O)(=O)c1ccc(C(=O)Nc2nnc(COC)o2)cc1	17	-17%	u	-17%	x
C[C@H](NC(=O)C1CCN(S(=O)(=O)c2ccccc2)CC1)C(=O)NCc1cccnc1	-37	-2%	x	-16%	i
COc1ccc(-n2c(-c3ccc(Cl)cc3)c[n+]3c2CCc2ccccc2-3)cc1	-99*	u	-4%	-13%	-22%
Nn1c(SCc2cccc(Oc3ccccc3)c2)nnc1C(F)(F)F	-73*	6%	14%	-13%	i
CCN(CCCNC(=O)c1cc2c(=O)[nH]c3ccc(C)cc3c2s1)Cc1ccccc1	-106*	u	x	u	u
c1ccc(C2(CN3CCNC[C@@H]3CC3CCCCC3)CC2)cc1	-11	-28%	22µM*	-14%	-13%
Brc1ccc2ncnc(NCc3ccccc3)c2c1	-96*	u	10µM*	u	x
CC1CC(C)CN(c2ccc(-n3cnnn3)cc2[N+](=O)[O-])C1 (centres undefined)	-39	-16%	3%	-23%	i
